# From article PMC5540273 (PLoS ONE, 2017)
# Test system: T1, VEGFR2
# T1 construct: gene KDR
# Conditions: concentration: 1 μM, replicates: in singlicate; n = 1
# 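Further: KINOMEscan kinase panel screen.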
row,SMILES,%Inh [%]
1,O=C(NCCNc1ccnc(Nc2ccc(F)cc2)n1)Nc1ccc2c(c1)OCO2 [GSK1379882],9
2,O=C(NCc1cccs1)c1cc(C(=O)c2c(Cl)cccc2Cl)c[nH]1 [GW823670],0
3,Cc1ccc(-c2ccc3c(ccc4sc5c(c43)NC[C@@H](C)N=C5N(C)C)n2)cn1,0
4,Cc1cc(Nc2nc(-c3cccc(C)n3)nc3ccccc23)ccn1 [GW872411],0
5,Nc1nc(-c2ccccc2F)c(-c2ccnc3ccccc23)s1 [GW560459],0
6,COc1ccc(-c2cc3c(C)nc(N)nc3n([C@H]3CC[C@H](O)CC3)c2=O)cn1,0
7,OCCCNc1nccc(-c2c(-c3cccc(C(F)(F)F)c3)nn3cc(C(F)(F)F)ccc23)n1 [GW630813],3
8,CN(C)c1cc(-c2ccc3c(N)n[nH]c3c2)nc(N)n1 [GSK2219329],3
9,Cl.c1ccc(Cn2cnc3cc(Nc4ncnc5ccccc45)ccc32)cc1 [GW272142],0
10,Cc1cccc(-c2cc(-c3c[nH]nc3-c3ccccn3)ccn2)c1 [GW679395],0
11,CCC(=O)c1c(-c2ccccc2)c2cc(Cl)ccc2c(=O)n1Cc1cc(S(C)(=O)=O)n(CCC(C)(C)O)n1,2
12,Cc1nnc(-c2ccc(C)c(-c3ccc(C(=O)O)cc3)c2)o1 [GW608005],3
13,COc1cc2nccc(Nc3ccc(OCc4ccc(NC(C)=O)cc4)cc3)c2cc1OC.Cl [GW440135],96.2
14,COC(=O)c1c(-c2ccccc2)c2cc(Br)ccc2c(=O)n1Cc1ccc(NC(=O)CCC(=O)O)cc1,0
15,Cc1nc(N(C)[C@H]2CN(C(=O)CC#N)CC[C@H]2C)c2cc[nH]c2n1,0
16,COc1cc2ncn(-c3cc(OCc4ccncc4)c(C(N)=O)s3)c2cc1OC [GSK336313],7
17,CCC(=O)c1c(-c2ccccc2)c2cc(Cl)ccc2c(=O)n1Cc1cc(S(C)(=O)=O)n(CC(N)=O)n1,0
18,CCS(=O)c1ccc(-c2coc3ccc(-c4nnc(C)o4)cc23)cc1 (stereo not drawn),10

row,SMILES,%Inh [%]
1,COc1ccc(-c2cc3c(C)nc(N)nc3n([C@H]3CC[C@H](OCCO)CC3)c2=O)cn1,0
2,CC(C)(C)c1ccc(C(=O)Nc2cn3cc(-c4ccccc4)ccc3n2)cc1,0
3,COc1cc(Nc2nccc(N3CCC(NC(=O)C4COc5ccccc5O4)C3)n2)cc(OC)c1OC (stereo not drawn) [GSK1379761],0
4,CN1C(=O)C(Nc2ccccc2)=C(c2ccccc2)C1=O [SB-300079],0
5,COc1ccc(-n2cnc3c(N)ncnc32)cc1 [SKF-97236],0
6,CCc1ccc(-c2ccc3c(c2)-c2nn(C)cc2S(=O)(=O)N3C)cc1,0
7,Cc1ccc(Oc2ccc(Nc3ncnc4cc[nH]c34)cc2C)cn1,15
8,O=C(Nc1n[nH]c2nc(-c3ccccc3)c(Br)cc12)C1CC1 [SB-708998],2
9,Cc1ccccc1COc1cc(-n2cnc3cc(Cl)ccc32)sc1C(N)=O [GW813349],11
10,COc1cc(OC)cc(-c2cc3cnc(N)nc3nc2NC(=O)NC(C)(C)C)c1,36
11,COc1cc(Nc2nccc(N3CCC(NC(=O)C(C)c4ccc(Cl)cc4)C3)n2)cc(OC)c1OC (stereo not drawn) [GSK1379757],0
12,CCCC(=O)Nc1n[nH]c2ncc(-c3cccc4ccccc34)cc12 [SB-642057],11
13,COc1ccc(-c2coc3ccc(-c4nnc(SCc5cccc(C#N)c5)o4)cc23)cc1,10
14,Cc1nnc(-c2ccc3ncn(-c4ccc(S(C)=O)cc4)c3c2)o1 (stereo not drawn),3
15,O=C1NC(=O)C(c2ccccc2)=C1Nc1cccc(O)c1 [SB-390534],7
16,Nc1ncnc2c1ncn2-c1cccc2ccccc12 [SKF-97184],0
17,COc1ccc(Nc2nccc(N3CCC(NS(=O)(=O)c4ccc(NC(C)=O)cc4)C3)n2)cc1 (stereo not drawn) [GSK1379729],0
18,COc1cc2ncn(-c3cc(OCc4ccc(S(C)(=O)=O)cc4)c(C(N)=O)s3)c2cc1OC [GW869979],20
